13 molecules from PubChem BioAssay AID743446 (Broad Institute, 2014) can be followed below.

Potency and affinity values are given separately. The source made the active and inactive calls. No rule for the calls is given here.

A short description of this assay: HEK293 cell cytotoxicity, dose response, cytotoxicity control, plate reader, cherry-picked samples (AID 743446). Particulars: hits give low values; at 26 µM unless noted.
In the case of `COc1ccc(Cl)cc1C(=O)Nc1nc2ccccc2[nH]1`, the max activity was 69.4% [at 0.195 µM] (inactive).

As for `COc1ccc2oc(C(=O)NCCc3ccccc3)c(C)c2c1`, the max activity was -55.4% (inactive).

Turning to `CCOc1ccc(C(=O)Nc2nnc(SCC(=O)NCC3CCCO3)s2)cc1` (stereo not drawn), the max activity is 27.5% [at 3 µM] (inactive).

Regarding `C[C@H]1CCCCO[C@@H](CN(C)C(=O)Nc2ccccc2)[C@@H](C)CN([C@@H](C)CO)C(=O)c2cc(NC(=O)NC3CCCCC3)ccc2O1`, the max activity is 12.4% [at 0.05 µM] (inactive).

Take `O=C(Nc1ccc(Cl)cc1)Nc1ccccc1C(=O)O`: the max activity was 16.5% [at 0.1 µM] (inactive).

`O=C(CCCc1ccccc1)Nc1cccc(C(=O)O)c1`: the max activity was 48.9% (inactive).

Regarding `COc1ccccc1C=NNC(=O)c1ccncc1`, the max activity was 20.7% (inactive).

As to `Cc1cccn2c(CNCC3(c4ccccc4)CCCC3)c(C(=O)N3CCOCC3)nc12`, the max activity is 13.8% [at 3 µM] (inactive).

For `COc1ccc(NC(=O)N(C)C[C@@H]2OCCCC[C@H](C)Oc3ccc(NC(=O)C4CCCCC4)cc3C(=O)N([C@H](C)CO)C[C@@H]2C)cc1`, the max activity was 11.8% (inactive).

`O=C(Nc1ccc(Cl)cc1)Nc1cccc(C(=O)O)c1`: the max activity is -10.1% (inactive).

On to `CC1(c2ccccc2Cl)NC(=O)N(CC(=O)N2CCc3ccccc32)C1=O` (stereo not drawn), for which the max activity was 40.9% (inactive).

Regarding `C[C@H](CO)N1C[C@H](C)[C@H](CN(C)C(=O)Nc2ccc3c(c2)OCO3)OCCCC[C@H](C)Oc2ccc(NC(=O)NC3CCCCC3)cc2C1=O`, the max activity is -16.6% (inactive).

Regarding `C[C@H](CO)N1C[C@H](C)[C@H](CN(C)C(=O)Nc2ccc3c(c2)OCO3)OCCCC[C@H](C)Oc2ccc(NC(=O)C3CCCCC3)cc2C1=O`, the max activity was 17.6% (inactive).
